Assay results published in article PMC8159961, “Exploring protein hotspots by optimized fragment pharmacophores” (Nature Communications, 2021).

molecular target: thrombin (human, UniProt P00734); assay: primary screen, binary call; higher = more effect of the substance; set-up: screenings were carried out in duplicate in one independent experiment; settings: 200 µM
Procedure: Protease inhibitory assays were performed in transparent microtiter plates in a final volume of 200 µL with the use of chromogenic substrates. The reaction rates in the absence and in the presence of the inhibitor were measured; screenings were carried out in duplicate in one independent experiment and Ki values were determined in triplicate in two independent experiments.

Thrombin, active:
NC(=O)N1CCC(C(=O)O)CC1 1

Thrombin, inactive:
Cc1nc(-c2ccccc2)cs1 0
CN(C)c1cc(CN)ccn1 0
c1cnc2c(c1)NCCC2 0
CC1(C)OC(=O)c2cc(Br)c(O)cc2O1 0
CS(=O)(=O)c1ccc(OC(F)(F)F)cc1 0
COc1ccccc1C1CCNCC1 0
CCCN1C(=O)CC(=O)NC1=S 0
O=c1[nH]ncc2c1oc1ccccc12 0
O=C1CCN(c2ccncc2)CC1 0
Cc1ccc(CCNc2ccccc2)cn1 0
